Results: PubChem BioAssay AID602350 (Broad Institute, 2012)
Entries with a potency or affinity are not part of this list. The source made the active and inactive calls.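 The calls were made as follows: active = absorbance falls by 30% or more versus neutral controls, with a potency fitted within twice the top valid dose; inconclusive = no clear call, values can overlap the other calls; inactive = change opposite to expected direction, plus the rest.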

target: Protein disulfide-isomerase (Homo sapiens) (UniProt P07237); assay: PDI inhibitors, insulin aggregation turbidity, dose response, biochemical, absorbance, cherry-picked samples (AID 602350); conditions: recombinant PDI insulin aggregation, absorbance 650 nm, 90 min; series mostly up to 19.5 µM; activity change, negative = inhibition: at the top concentration;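 also: 0% = neutral controls and -100% = rutin hydrate positive control wells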
Sequence (P07237 whole entry, looked up): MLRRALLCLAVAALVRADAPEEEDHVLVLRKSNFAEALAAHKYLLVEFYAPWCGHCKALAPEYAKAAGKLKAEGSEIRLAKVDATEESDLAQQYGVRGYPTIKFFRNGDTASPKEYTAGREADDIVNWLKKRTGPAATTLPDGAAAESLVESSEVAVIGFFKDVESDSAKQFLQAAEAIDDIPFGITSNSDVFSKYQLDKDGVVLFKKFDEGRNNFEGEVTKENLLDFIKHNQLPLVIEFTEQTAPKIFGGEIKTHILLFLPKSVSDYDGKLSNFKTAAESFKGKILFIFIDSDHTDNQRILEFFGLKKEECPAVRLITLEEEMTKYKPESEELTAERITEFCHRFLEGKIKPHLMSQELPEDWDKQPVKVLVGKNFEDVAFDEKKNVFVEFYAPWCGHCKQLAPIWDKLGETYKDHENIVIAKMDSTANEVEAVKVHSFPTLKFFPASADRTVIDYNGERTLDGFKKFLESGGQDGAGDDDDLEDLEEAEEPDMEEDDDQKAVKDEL

Compound	activity change, negative = inhibition
NC(=O)CSc1nnc([C@@H](N)Cc2c[nH]c3ccccc23)o1	-3.03% (inactive)
CC(Cc1ccc(O)cc1)NCC(O)c1ccc(O)c(O)c1 (stereo unspecified)	-11.8% (inactive)
CCOC(=O)C1(CCOc2ccccc2)CCN(Cc2cccc(O)c2)CC1	-12.9% (inactive)
CN1CCN(CCOC2c3ccccc3CSc3ccc(Cl)cc32)CC1 (stereo unspecified)	-3.03% (inactive)
C[C@H]1CCCC(=O)CCCCCc2cc(O)cc(O)c2C(=O)O1	8.5% (inactive)
CCOC(C(=O)OCCCN(CC)CC)(c1ccccc1)c1ccccc1	8.02% (inactive)
